Source: PubChem BioAssay (Tox21)
Values without a mark were called inactive. Records with an inconclusive call do not appear. A call without a number means that no potency is given here. The source made the active and inactive calls. Unless noted, calls come from the whole dose curve; as a rule, active = well fitted curve in the direction sought with a large enough effect in the repeat runs; inconclusive = weak or mixed curves; inactive = no such curve, though single readings can be large; an effect the other way counts as inactive or inconclusive.

Assays:
[1] = A CellTox Green Cytotoxicity Assay to monitor cytotoxicity in HepG2 cells - 8 hour (AID 1224890); note: nearly all actives have a fitted effect of over 45% in size; note: potency is the fitted concentration of half-maximal effect
Method in brief: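 Using 1536-well format, dye-containing HepG2 suspension was seeded, allowed 5 h at 37 C/5% CO2, dosed by pintool with compounds, positive and negative controls, and imaged for fluorescence across 40 h.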

[2] = qHTS assay to identify small molecule antagonists of the estrogen receptor alpha (ER-alpha) signaling pathway using the BG1 cell line in the presence of 0.1 nM 17-beta-estradiol - cell viability counter screen (AID 1259241); note: nearly all actives have a fitted effect of over 40% in size
Method in brief: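 Live-cell protease activity (CellTiter-Fluor fluorescence, 30 min) was read in the same wells after VM7Luc4E2 cells had been exposed to compounds with 0.1 nM 17beta-estradiol for 22 hr at 37C.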

[3] = qHTS assay to identify small molecule antagonists of the androgen receptor (AR) signaling pathway using the MDA cell line in the presence of 0.5 nM R1881 - cell viability counter screen (AID 1259242); note: nearly all actives have a fitted effect of over 45% in size
Method in brief: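 Viability of MDA-kb2 cells was multiplexed with the luciferase AR readout; after 16 hr with compounds and R1881 at 0.5 nM final, CellTiter-Fluor fluorescence was recorded.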

[4] = target: Androgen receptor (Homo sapiens) (UniProt P10275); assay: qHTS assay to identify small molecule antagonists of the androgen receptor (AR) signaling pathway using the MDA cell line in the presence of 0.5 nM R1881 (AID 1259243); note: nearly all actives have a fitted effect of over 50% in size
Androgen receptor (Homo sapiens), sequence (P10275 whole entry, looked up): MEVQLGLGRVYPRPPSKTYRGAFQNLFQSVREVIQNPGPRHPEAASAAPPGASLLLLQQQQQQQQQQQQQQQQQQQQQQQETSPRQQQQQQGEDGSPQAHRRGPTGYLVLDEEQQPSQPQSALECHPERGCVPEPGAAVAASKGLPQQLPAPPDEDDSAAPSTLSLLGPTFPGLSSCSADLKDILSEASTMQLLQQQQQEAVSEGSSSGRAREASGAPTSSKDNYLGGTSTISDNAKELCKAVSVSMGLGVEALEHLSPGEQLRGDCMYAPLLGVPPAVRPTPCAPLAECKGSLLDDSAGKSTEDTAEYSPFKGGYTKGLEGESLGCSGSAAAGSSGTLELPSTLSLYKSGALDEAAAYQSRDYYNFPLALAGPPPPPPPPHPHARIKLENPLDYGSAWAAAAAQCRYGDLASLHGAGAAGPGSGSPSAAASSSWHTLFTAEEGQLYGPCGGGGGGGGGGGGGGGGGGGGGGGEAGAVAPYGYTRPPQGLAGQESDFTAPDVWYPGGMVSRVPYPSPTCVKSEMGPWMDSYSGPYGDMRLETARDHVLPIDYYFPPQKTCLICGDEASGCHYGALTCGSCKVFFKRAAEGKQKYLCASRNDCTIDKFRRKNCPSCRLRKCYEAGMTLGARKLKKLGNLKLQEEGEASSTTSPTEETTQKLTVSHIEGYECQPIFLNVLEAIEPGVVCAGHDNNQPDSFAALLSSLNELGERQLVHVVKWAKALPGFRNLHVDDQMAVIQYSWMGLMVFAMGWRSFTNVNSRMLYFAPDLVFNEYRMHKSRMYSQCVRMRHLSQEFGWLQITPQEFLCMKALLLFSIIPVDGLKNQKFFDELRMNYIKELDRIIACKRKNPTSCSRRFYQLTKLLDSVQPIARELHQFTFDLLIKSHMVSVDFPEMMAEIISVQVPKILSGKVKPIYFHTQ
Method in brief: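 Reporter cells cultured without CO2 receive test chemicals, then 0.5 nM R1881 final; after 16 hr at 37C, ONE-Glo is added and light output recorded.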

[5] = target: Estrogen receptor (Homo sapiens) (UniProt P03372); assay: qHTS assay to identify small molecule antagonists of the estrogen receptor alpha (ER-alpha) signaling pathway using the BG1 cell line in the presence of 0.1 nM 17-beta-estradiol (AID 1259244); note: nearly all actives have a fitted effect of over 50% in size
Estrogen receptor (Homo sapiens), sequence (P03372 whole entry, looked up): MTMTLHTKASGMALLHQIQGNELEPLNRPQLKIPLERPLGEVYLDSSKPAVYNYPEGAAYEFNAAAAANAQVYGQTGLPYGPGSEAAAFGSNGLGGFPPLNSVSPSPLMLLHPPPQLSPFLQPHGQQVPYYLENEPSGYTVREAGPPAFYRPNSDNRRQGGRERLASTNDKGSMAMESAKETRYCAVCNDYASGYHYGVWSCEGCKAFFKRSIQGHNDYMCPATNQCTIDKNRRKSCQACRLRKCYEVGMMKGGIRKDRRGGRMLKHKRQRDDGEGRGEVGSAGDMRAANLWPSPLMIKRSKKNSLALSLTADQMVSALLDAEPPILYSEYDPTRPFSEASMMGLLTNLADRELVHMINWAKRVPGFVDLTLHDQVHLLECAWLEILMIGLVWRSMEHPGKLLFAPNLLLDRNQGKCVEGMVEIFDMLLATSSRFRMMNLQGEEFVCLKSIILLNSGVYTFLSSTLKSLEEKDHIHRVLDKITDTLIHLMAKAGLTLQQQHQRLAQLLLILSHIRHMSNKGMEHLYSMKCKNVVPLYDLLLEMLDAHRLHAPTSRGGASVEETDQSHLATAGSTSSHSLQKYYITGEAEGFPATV
Method in brief: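 Estradiol at 0.1 nM (final) stimulates the endogenous ER-alpha of VM7Luc4E2 cells carrying an ERE-driven luciferase; compounds are co-incubated 22 h at 37C and luciferase output quantified by luminescence.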

[6] = qHTS assay to identify small molecule HDAC inhibitors (AID 1259364);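 note: wild-type HCT-116 cells with endogenous class I/II HDAC activity; top concentration of the series differs between compounds; nearly all actives have a fitted effect of over 45% in size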
Method in brief: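 Read-out: luminescence of HDAC-Glo I/II reagent, 30 min RT, reflecting class I/II deacetylase activity in whole HCT-116 cells pre-exposed 2 h to DMSO-dissolved compounds.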

[7] = qHTS assay to identify small molecule HDAC inhibitors - cell viability counter screen (AID 1259365); note: series mostly up to about 92 µM; nearly all actives have a fitted effect of over 50% in size
Method in brief: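 HCT-116 (wild type), 1,500 cells/well, overnight 37C/5% CO2; compound in DMSO 2hr; CellTiter-Glo 30min RT; luminescence read.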

[8] = qHTS assay to identify small molecule agonists of the sonic hedgehog signaling (Shh) pathway - cell viability counter screen (AID 1259366); note: nearly all actives have a fitted effect of over 50% in size
Method in brief: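 CellTiter-Fluor fluorescence read-out, 1 hr at 37C, added after 23hr compound exposure. Cells: 3T3 Gli1-Luc, an NIH/3T3 clone with stably integrated Gli1-Luc reporter, plated 4hr before compound.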

[9] = qHTS assay to identify small molecule antagonists of the sonic hedgehog signaling (Shh) pathway - cell viability counter screen (AID 1259367); note: nearly all actives have a fitted effect of over 55% in size
Method in brief: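 Using CellTiter-Fluor, viability of Gli1-Luc reporter 3T3 cells is read by fluorescence in the wells used for the Shh luciferase assay. Treatment lasts 23 hr with conditioned medium, then reagent 1 hr at 37C.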

[10] = qHTS assay to identify small molecule phospholipidosis (PLD) inducers (AID 1259344; active = well fitted curve in the direction sought with a large enough effect; an effect the other way counts as inactive or inconclusive)
Method in brief: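 Fluorescent phospholipid staining (LipidTOX Red) measured by automated microscopy in fixed HepG2 cells after 24 h treatment; nuclei counterstained with Hoechst 33342; amiodarone as reference inducer.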

Compound: CCSC(=O)N(CC(C)C)CC(C)C
- Potency [1]: inactive
- outcome [2]: inactive
- Potency [3]: inactive
- Potency [4]: inactive
- outcome [5]: inactive
- Potency [6]: inactive
- outcome [7]: inactive
- Potency [8]: inactive
- Potency [9]: inactive

Compound: CCCCOCCOCCOCc1cc2c(cc1CCC)OCO2
- Potency [1]: inactive
- outcome [2]: inactive
- Potency [3]: inactive
- Potency [4]: inactive
- Potency [10]: inactive
- Potency [6]: inactive
- outcome [7]: inactive
- Potency [8]: inactive
- Potency [9]: inactive

Compound: CCN(CC)CCOCCOC(=O)C1(c2ccccc2)CCCC1
- Potency [1]: inactive
- outcome [2]: inactive
- Potency [3]: inactive
- outcome [5]: inactive
- Potency [10]: inactive
- Potency [6]: inactive
- outcome [7]: inactive

Compound: Cc1cccc(C)c1NC(=O)C(C)N (configuration not stated)
- Potency [1]: 21.3 µM (active)
- outcome [2]: inactive
- Potency [3]: inactive
- outcome [5]: inactive
- Potency [10]: inactive
- Potency [6]: inactive
- outcome [7]: inactive
- Potency [8]: inactive
- Potency [9]: inactive

Compound: CN1CC(=O)NC1=N
- Potency [1]: inactive
- outcome [2]: inactive
- Potency [3]: inactive
- Potency [4]: inactive
- Potency [10]: inactive
- Potency [6]: inactive
- outcome [7]: inactive
- Potency [8]: inactive
- Potency [9]: inactive

Compound: CCOc1ccc(C(=O)OCCN(CC)CC)cc1
- Potency [1]: inactive
- outcome [2]: inactive
- Potency [3]: inactive
- Potency [4]: inactive
- Potency [10]: inactive
- Potency [6]: inactive
- outcome [7]: inactive
- Potency [8]: inactive
- Potency [9]: inactive

Compound: NS(=O)(=O)c1cc2c(cc1Cl)NC(C1CC3C=CC1C3)NS2(=O)=O (configuration not stated)
- Potency [1]: inactive
- outcome [2]: inactive
- Potency [3]: inactive
- Potency [4]: inactive
- outcome [5]: inactive
- Potency [10]: inactive
- Potency [6]: inactive
- outcome [7]: inactive
- Potency [8]: inactive
- Potency [9]: inactive

Compound: COc1ccc2c(c1)c(CC(=O)OCC(=O)O)c(C)n2C(=O)c1ccc(Cl)cc1
- Potency [1]: inactive
- outcome [2]: inactive
- Potency [3]: inactive
- Potency [4]: inactive
- Potency [10]: inactive
- Potency [6]: inactive
- outcome [7]: inactive
- Potency [8]: inactive
- Potency [9]: inactive

Compound: CC(C(=O)O)c1ccc(CC2CCCC2=O)cc1 (configuration not stated)
- Potency [1]: inactive
- outcome [2]: inactive
- Potency [3]: inactive
- outcome [5]: inactive
- Potency [10]: inactive
- Potency [6]: inactive
- outcome [7]: inactive
- Potency [8]: inactive
- Potency [9]: inactive

Compound: N[C@@H](C(=O)N[C@@H]1C(=O)N2C(C(=O)O)=C(Cl)CS[C@H]12)c1ccccc1
- cytotoxicity increase [1]: -13.7% [at 6.97 µM]
- activity change, negative = cytotoxicity [2]: 0.43% [at 8.39 µM]
- viability change, negative = cytotoxic [3]: 4.33% [at 8.39 µM]
- activity change, negative = inhibition [5]: 7.81% [at 8.39 µM]
- Potency [10]: inactive
- activity change, negative = inhibition [6]: 5.64% [at 8.39 µM]
- activity change, negative = cytotoxicity [7]: -0.59% [at 8.39 µM]
- viability change, negative = cytotoxic [8]: 1.34% [at 8.39 µM]
- viability change, negative = cytotoxic [9]: 3.69% [at 8.39 µM]

Compound: Cc1cccn2c(=O)c(-c3nnn[nH]3)cnc12
- cytotoxicity increase [1]: 3.76% [at 15.8 µM]
- activity change, negative = cytotoxicity [2]: 2.88% [at 19 µM]
- viability change, negative = cytotoxic [3]: 3.32% [at 19 µM]
- activity change, negative = inhibition [5]: 3.45% [at 19 µM]
- Potency [10]: inactive
- activity change, negative = inhibition [6]: -1.21% [at 19 µM]
- activity change, negative = cytotoxicity [7]: -4.27% [at 19 µM]
- viability change, negative = cytotoxic [8]: 4.51% [at 19 µM]
- Potency [9]: inactive

Compound: C[C@](N)(Cc1ccc(O)cc1)C(=O)O
- cytotoxicity increase [1]: -1.36% [at 6.97 µM]
- activity change, negative = cytotoxicity [2]: 0.275% [at 8.39 µM]
- viability change, negative = cytotoxic [3]: 2.64% [at 8.39 µM]
- activity change, negative = inhibition [5]: -5.6% [at 8.39 µM]
- Potency [10]: inactive
- activity change, negative = inhibition [6]: -0.294% [at 8.39 µM]
- activity change, negative = cytotoxicity [7]: -1.98% [at 8.39 µM]
- viability change, negative = cytotoxic [8]: 4.48% [at 8.39 µM]
- viability change, negative = cytotoxic [9]: 4.1% [at 8.39 µM]

Compound: Nc1nc2c(ncn2COC(CO)CO)c(=O)[nH]1
- Potency [1]: inactive
- outcome [2]: inactive
- Potency [3]: inactive
- outcome [5]: inactive
- Potency [10]: inactive
- Potency [6]: inactive
- outcome [7]: inactive
- Potency [8]: inactive
- Potency [9]: inactive

Compound: CCCCCOC(=O)CCCCC
- Potency [1]: inactive
- outcome [2]: inactive
- Potency [3]: inactive
- outcome [5]: inactive
- Potency [6]: inactive
- outcome [7]: inactive
- Potency [8]: inactive
- Potency [9]: inactive

Compound: CC(=O)Nc1c(I)cc(I)c(C(=O)O)c1I
- Potency [1]: inactive
- outcome [2]: inactive
- Potency [3]: inactive
- outcome [5]: inactive
- Potency [10]: inactive
- Potency [6]: inactive
- outcome [7]: inactive
- Potency [8]: inactive
- Potency [9]: inactive

Compound: O=C[C@H](O)[C@@H](O)[C@H](O)[C@H](O)CO
- Potency [1]: inactive
- outcome [2]: inactive
- Potency [3]: inactive
- outcome [5]: inactive
- PLD induction [10]: -4.07% [at 7.66 µM]
- Potency [6]: inactive
- outcome [7]: inactive
- Potency [8]: inactive
- Potency [9]: inactive

Compound: C=CCCCCCCCCC=O
- Potency [1]: inactive
- outcome [2]: inactive
- Potency [3]: inactive
- outcome [5]: inactive
- Potency [6]: inactive
- outcome [7]: inactive
- Potency [8]: inactive
- Potency [9]: inactive

Compound: O=C(O)CCCl
- Potency [1]: inactive
- outcome [2]: inactive
- Potency [3]: inactive
- outcome [5]: inactive
- Potency [6]: inactive
- outcome [7]: inactive
- Potency [8]: inactive
- Potency [9]: inactive

Compound: COc1ccccc1OCC(O)CN1CCN(CC(=O)Nc2c(C)cccc2C)CC1 (configuration not stated)
- Potency [1]: inactive
- outcome [2]: inactive
- Potency [3]: inactive
- outcome [5]: inactive
- Potency [10]: inactive
- Potency [6]: inactive
- outcome [7]: inactive
- Potency [8]: inactive
- Potency [9]: inactive

Compound: Cn1cc(S(C)=O)c(=O)c2ccc(F)cc21 (configuration not stated)
- Potency [1]: inactive
- outcome [2]: inactive
- Potency [3]: inactive
- outcome [5]: inactive
- Potency [10]: inactive
- Potency [6]: inactive
- outcome [7]: inactive
- Potency [8]: inactive
- Potency [9]: inactive

Compound: Nc1cc(=O)[nH]c(N)n1
- Potency [1]: inactive
- outcome [2]: inactive
- Potency [3]: inactive
- outcome [5]: inactive
- PLD induction [10]: 1.63% [at 7.66 µM]
- Potency [6]: inactive
- outcome [7]: inactive
- Potency [8]: inactive
- Potency [9]: inactive

Compound: O=C(O)Cc1ccc(CCNS(=O)(=O)c2ccc(Cl)cc2)cc1
- Potency [1]: inactive
- outcome [2]: inactive
- Potency [3]: inactive
- outcome [5]: inactive
- Potency [10]: inactive
- Potency [6]: inactive
- outcome [7]: inactive
- Potency [8]: inactive
- Potency [9]: inactive

Compound: N[C@H]1CN(c2c(F)cc3c(=O)c(C(=O)O)cn(C4C[C@H]4F)c3c2Cl)CC12CC2 (some centres not stated)
- Potency [1]: inactive
- outcome [2]: inactive
- Potency [3]: inactive
- outcome [5]: inactive
- Potency [10]: inactive
- Potency [6]: inactive
- outcome [7]: inactive
- Potency [8]: inactive
- Potency [9]: inactive

Compound: Nc1ccc(S(=O)(=O)Nc2ccnn2-c2ccccc2)cc1
- cytotoxicity increase [1]: 0.943% [at 15.8 µM]
- activity change, negative = cytotoxicity [2]: 0.0467% [at 19 µM]
- viability change, negative = cytotoxic [3]: 0.287% [at 19 µM]
- activity change, negative = inhibition [5]: 0.724% [at 19 µM]
- Potency [10]: inactive
- activity change, negative = inhibition [6]: -2.22% [at 19 µM]
- activity change, negative = cytotoxicity [7]: 2.68% [at 19 µM]
- viability change, negative = cytotoxic [8]: 10.6% [at 19 µM]
- Potency [9]: inactive
